The structures appear in SMILES notation. Active and inactive are the calls of the source. Unless noted, how the calls were made is not given here.

For 26 molecules, composite z-score and z-score results are on record in PubChem BioAssay.

Assay [1] deals with XIP peptide (Xip251-270) binding. The assay is described as follows: small-molecule binders of XIP peptide, primary screen, biochemical, small-molecule microarray, fluorescence 635/667 nm, 0.1 µg/mL protein (AID 1182). Conditions: fluorescent protein binding, 635 nm, higher = more signal, called active from +8 up or from −8 down.
The subject of assay [2] is XIP peptide (Xip251-270). The assay is described as follows: small-molecule binders of XIP peptide, primary screen, biochemical, small-molecule microarray, fluorescence 635/667 nm, 0.5 µg/mL protein (AID 1183). As to conditions: small-molecule microarray binding, fluorescence 635 nm; higher = more signal.
A short description of assay [3]: Plasmodium falciparum growth inhibition, primary screen, strain 3D7, DAPI fluorescence, 100 nL (AID 1184).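 Further: parasites grown inside human red blood cells in medium with human serum.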 Conditions: P. falciparum 3D7 growth, 3 d, higher = more signal.
The target in assay [4] is Homeobox protein Hox-A13 (Mus musculus) (UniProt Q62424). The assay is described as follows: inhibitors of HoxA13-DNA binding, primary screen, biochemical, fluorescence polarization, labeled oligonucleotide (AID 1185). Conditions: 15 min, higher = more signal, called active from +8 up or from −8 down. In general terms: Fluorescence polarisation rises when a labelled molecule tumbles more slowly, as on binding a larger partner.

The nature of assay [5]: inhibitors of hydroxyurea-induced Chk1 phosphorylation, primary screen, imaging, HeLa, phospho-Chk1 antibody, percent positive cells (AID 1186). Conditions: hydroxyurea-induced phospho-Chk1 immunofluorescence imaging, higher = more signal.
Assay [6] in a line: inhibitors of hydroxyurea-induced Chk1 phosphorylation, primary screen, imaging, HeLa, phospho-Chk1 nuclear intensity (AID 1187). As to conditions: hydroxyurea-induced phospho-Chk1 immunofluorescence imaging, higher = more signal.

Homeobox protein Hox-A13 (Mus musculus), sequence (Q62424 whole entry, looked up): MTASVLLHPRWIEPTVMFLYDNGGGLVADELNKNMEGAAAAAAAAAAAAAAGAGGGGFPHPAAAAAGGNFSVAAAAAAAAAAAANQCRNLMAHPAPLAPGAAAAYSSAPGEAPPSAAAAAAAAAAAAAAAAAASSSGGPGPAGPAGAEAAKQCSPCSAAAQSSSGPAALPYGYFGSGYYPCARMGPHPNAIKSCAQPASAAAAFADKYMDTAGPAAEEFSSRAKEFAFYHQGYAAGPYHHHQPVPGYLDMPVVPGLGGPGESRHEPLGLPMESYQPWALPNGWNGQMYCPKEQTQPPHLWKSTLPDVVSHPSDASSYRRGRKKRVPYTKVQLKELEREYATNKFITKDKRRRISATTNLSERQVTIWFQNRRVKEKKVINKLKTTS

In the case of `C=CCNC(=O)[C@@H]1[C@H]2C(=O)O[C@H](c3ccccc3)[C@H](c3ccccc3)N2[C@H](c2ccc(OCCO)cc2)[C@@]12C(=O)Nc1ccc(C#CCC(C(=O)OC)C(=O)OC)cc12`, the results for the composite z-score in assay [1] and in assay [2] were 1.21 (inactive) and 0.905, respectively. The z-score is -2.22 in assay [3], -1.05 (inactive) in assay [4], 0.222 (inactive) in assay [5] and 0.477 (inactive) in assay [6].

With `CC(C)(C)OC(=O)CC[C@]1(C(=O)N2CCOCC2)N=C(c2ccc(OCCCO)cc2)O[C@H]1c1ccccc1N=[N+]=[N-]`, the composite z-score in assay [1] is 0.472 (inactive); in assay [2] it was 0.472. Moreover, the z-score is -2.28 in assay [3], -5.38 (inactive) in assay [4], -0.112 (inactive) in assay [5] and 0.0839 (inactive) in assay [6].

For `CC(=O)NCCCC[C@@H]1NC(=O)[C@H]2C[C@@H](C(=O)NCCCCCCNC(=O)CS)[C@@H](c3ccc(O)cc3)N2C1=O`, the composite z-score in assay [1] was 0.957 (inactive); in assay [2], 0.818. For the same molecule, the z-score was -1.26 in assay [3], -4.69 (inactive) in assay [4], 0.307 (inactive) in assay [5] and 0.663 (inactive) in assay [6].

Take `C[C@@]1([C@@H](NC(=O)c2ccc(-c3ccccc3)cc2)c2ccc(Cl)cc2)C[C@H]1C1CCCCC1`: the composite z-score is -0.223 (inactive) in assay [1] and 0.492 in assay [2]. In addition, the z-score in assay [3] is -0.311; in assay [4], -2.06 (inactive); in assay [5], -0.273 (inactive); in assay [6], 0.861 (inactive).

In the case of `O=C(NC1CC1)[C@@H]1c2ccccc2C(=O)N(Cc2ccccc2Cl)[C@H]1c1ccc(CO)cc1`, the composite z-score is 0.628 (inactive) in assay [1] and 0.119 in assay [2]. In addition, the z-score in assay [3] is -0.46; in assay [4], -2.23 (inactive); in assay [5] it was -0.825 (inactive); in assay [6], -1.13 (inactive).

With `CCCC#C[Si](O[C@H](CC)c1cn(Cc2cccc(Cl)c2)nn1)(C(C)C)C(C)C`, the composite z-score is -0.0517 (inactive) in assay [1] and 0.298 in assay [2]. Moreover, the z-score is -0.0039 in assay [3], -0.759 (inactive) in assay [4], -0.501 (inactive) in assay [5] and -0.675 (inactive) in assay [6].

With `CC1(C)[C@@H]2CC(C(O)C3C=CC4C(=O)N(Cc5ccccc5)C(=O)C4N3n3cnnc3)=C[C@H]1C2` (stereo partly specified), the composite z-score in assay [1] was 0.902 (inactive); in assay [2] it was -0.0686. The z-score was -0.101 in assay [3], -3.19 (inactive) in assay [4], 0.338 (inactive) in assay [5] and -0.115 (inactive) in assay [6].

In the case of `COC(=O)[C@@]1(Cc2ccc(OC)cc2)[C@H]2c3cc(C(=O)N4CCCC4)n(Cc4ccc(O)c(OC)c4)c3C[C@H]2CN1C(=O)c1ccccc1`, the results for the composite z-score in assay [1] and in assay [2] were 1.29 (inactive) and 0.575, respectively. Further, the z-score in assay [3] was -1.65; in assay [4] it was -4.69 (inactive); in assay [5], 0.449 (inactive); in assay [6] it was 0.27 (inactive).

Turning to `COCCOC(=O)N1C(=O)[C@@]2(c3ccccc31)[C@H](c1ccc(O)cc1)N1[C@H](c3ccccc3)[C@H](c3ccccc3)OC(=O)[C@H]1[C@@H]2C(=O)Nc1nc2ccccc2s1`, the composite z-score is 0.343 (inactive) in assay [1] and 0.78 in assay [2]. Further, the z-score in assay [3] was 0.194; in assay [4] it was -0.526 (inactive); in assay [5], -0.0228 (inactive); in assay [6] it was 0.221 (inactive).

On to `O=C(CS)NCCCCCCNC(=O)[C@@H]1C[C@@H]2C(=O)N[C@@H](Cc3ccccc3)C(=O)N2[C@@H]1c1cccc(OCCO)c1`, for which the composite z-score was 0.644 (inactive) in assay [1] and 0.763 in assay [2]. Besides, the z-score in assay [3] was 1.17; in assay [4] it was -2.64 (inactive); in assay [5], 0.835 (inactive); in assay [6], 1.17 (inactive).

Consider `CCOC(=O)[C@H]1C/C=C/C[C@H](C(=O)OCC)C(=O)O[C@H]2[C@@H](OC)O[C@H](CO)[C@@H](OC(=O)c3c(OC)cccc3OC)[C@@H]2OC1=O`, for which the composite z-score in assay [1] is 0.676 (inactive); in assay [2] it was 0.709. Besides, the z-score in assay [3] is 0.754; in assay [4], -3 (inactive); in assay [5], -0.0052 (inactive); in assay [6], -0.142 (inactive).

As for `COc1cc2c(cc1OC)CN(C(=O)[C@@H]1[C@H]3C(=O)O[C@H](c4ccccc4)[C@H](c4ccccc4)N3[C@H](c3ccc(O)cc3)[C@@]13C(=O)Nc1ccccc13)CC2`, the composite z-score in assay [1] is 0.0997 (inactive); in assay [2], 0.686. The z-score in assay [3] is -1.42; in assay [4] it was -2.32 (inactive); in assay [5], -0.478 (inactive); in assay [6], -0.728 (inactive).

Regarding `C=C(/C(=C/C[C@H](OC(C)=O)c1ccc(CO)o1)c1cc(C(=O)OC)ccc1OC)C(C)C`, the composite z-score in assay [1] was -0.508 (inactive); in assay [2] it was -0.567. The z-score is -2.09 in assay [3], -4.8 (inactive) in assay [4], -0.33 (inactive) in assay [5] and -0.286 (inactive) in assay [6].

As to `Cc1ccc(S[C@]2(C(=O)NCCCN(C)C)CC(=O)N(Cc3cc(C(F)(F)F)cc(C(F)(F)F)c3)[C@@H]2c2ccc(CO)cc2I)cc1`, the figures for the composite z-score in assay [1] and in assay [2] were -0.773 (inactive) and -0.878, respectively. For the same molecule, the z-score is 0.227 in assay [3], -3.31 (inactive) in assay [4], 0.522 (inactive) in assay [5] and 0.201 (inactive) in assay [6].

On to `C=CCOC(=O)[C@H]1[C@@H]2C(=O)O[C@@H](c3ccccc3)[C@@H](c3ccccc3)N2[C@@H](c2ccc(OCCOC(=O)[C@H]3C[C@H]4C(=O)N[C@@H](CCCC[N+](C)(C)C)C(=O)N4[C@H]3c3ccc(O)cc3)cc2)[C@]12C(=O)Nc1ccc(I)cc12`, for which the composite z-score in assay [1] was 1.7 (inactive); in assay [2] it was 0.848. In addition, the z-score in assay [3] is 0.615; in assay [4], -2.52 (inactive); in assay [5], -0.324 (inactive); in assay [6], -0.62 (inactive).

As for `CC1(C)[C@@H]2CC(C(O)C3C=CC4C(=O)N(c5ccccc5)C(=O)C4N3Nc3ccc([N+](=O)[O-])cc3)=C[C@H]1C2` (stereo partly specified), the composite z-score in assay [1] was 0.19 (inactive); in assay [2], 0.797. In addition, the z-score is -0.545 in assay [3], -2.94 (inactive) in assay [4], 0.0793 (inactive) in assay [5] and -0.261 (inactive) in assay [6].

As to `CCOC(=O)C1=CC[C@@H](c2ccccc2)N(S(=O)(=O)c2ccc(C)cc2)[C@H]1c1ccccc1C`, the composite z-score in assay [1] is -0.164 (inactive); in assay [2], 0.291. Further, the z-score is -1.71 in assay [3], -0.813 (inactive) in assay [4], 0.023 (inactive) in assay [5] and 0.112 (inactive) in assay [6].

In the case of `C=CCC(OC(C)=O)[C@@H]1[C@@H](N(Cc2ccc(-c3ccccc3)cc2)C(=O)Cc2ccc(OC)cc2)c2cc(OCCCO)ccc2N1C(=O)Cc1ccc2ccccc2c1` (stereo partly specified), the composite z-score in assay [1] is 1.46 (inactive); in assay [2], -0.282. The z-score in assay [3] is -0.874; in assay [4] it was -1.62 (inactive); in assay [5] it was 0.802 (inactive); in assay [6], 0.325 (inactive).

Turning to `C=CCNC(=O)[C@@H]1[C@H]2C(=O)O[C@H](c3ccccc3)[C@H](c3ccccc3)N2[C@H](c2ccc(O)cc2)[C@@]12C(=O)N(C(=O)OCCOC)c1ccc(C#CCNC(N)=O)cc12`, the composite z-score is 0.963 (inactive) in assay [1] and 0.787 in assay [2]. For the same molecule, the z-score in assay [3] was 0.251; in assay [4], -2.11 (inactive); in assay [5], -0.26 (inactive); in assay [6], -0.436 (inactive).

Regarding `CN1C(=O)C2C=CC(C(O)c3ccco3)N(Nc3ccccc3)C2C1=O` (stereo unspecified), the composite z-score was -0.225 (inactive) in assay [1] and 0.343 in assay [2]. Also, the z-score is -0.142 in assay [3], -3.54 (inactive) in assay [4], -0.221 (inactive) in assay [5] and -0.752 (inactive) in assay [6].

As to `C#C[C@H](O[Si](C#Cc1ccc(Oc2ccccc2)cc1)(C(C)C)C(C)C)c1ccccc1`, the figures for the composite z-score in assay [1] and in assay [2] were 0.359 (inactive) and -0.418, respectively. In addition, the z-score in assay [3] was -1; in assay [4], -1.04 (inactive); in assay [5], 0.179 (inactive); in assay [6], -0.049 (inactive).

On to `CCOC(=O)C[C@H]1[C@H](OC(=O)c2ccc(C(=O)c3ccccc3)cc2)[C@@H](NC(=O)c2ccccc2)c2cc(OCCCO)ccc2N1C(=O)c1ccc2ccccc2n1`, for which the composite z-score was 0.0933 (inactive) in assay [1] and 0.0113 in assay [2]. Moreover, the z-score in assay [3] was -1.43; in assay [4], -3.02 (inactive); in assay [5] it was 0.193 (inactive); in assay [6], -0.363 (inactive).

Consider `CC(C)=CCCC(C)=CC(O)C1C=CC2C(=O)N(C)C(=O)C2N1Nc1ccccc1` (stereo unspecified), for which the composite z-score in assay [1] is 0.438 (inactive); in assay [2], 0.624. In addition, the z-score in assay [3] was -0.49; in assay [4] it was -3.34 (inactive); in assay [5] it was -1.1 (inactive); in assay [6] it was -1.34 (inactive).

`C=CCOC(=O)[C@H]1[C@@H]2C(=O)O[C@@H](c3ccccc3)[C@@H](c3ccccc3)N2[C@@H](c2ccc(OCCOC(=O)[C@@H]3C[C@@H]4C(=O)N[C@@H](CC(C)C)C(=O)N4[C@@H]3c3ccc(O)cc3)cc2)[C@]12C(=O)Nc1ccccc12`: the composite z-score is 1.25 (inactive) in assay [1] and 0.802 in assay [2]. In addition, the z-score in assay [3] was -1.66; in assay [4] it was -0.596 (inactive); in assay [5], 0.659 (inactive); in assay [6] it was 0.991 (inactive).

With `COc1ccc(C(=O)Nc2ccc(CN3C(=O)[C@]4(O[C@H](CCO)[C@@H]([Si](C)(C)c5ccc(OC)cc5)[C@@H]4C)c4ccccc43)cc2)cc1`, the figures for the composite z-score in assay [1] and in assay [2] were 2.8 (inactive) and 0.618, respectively. For the same molecule, the z-score in assay [3] was -2.82; in assay [4], -0.677 (inactive); in assay [5], -0.02 (inactive); in assay [6] it was 0.458 (inactive).

On to `O=C1O[C@H](c2ccccc2)[C@H](c2ccccc2)N2[C@H]1[C@@H](C(=O)N1CCCCCCC1)[C@]1(C(=O)Nc3ccc(C#CCCO)cc31)[C@H]2c1ccccc1OCCO`, for which the composite z-score in assay [1] is 9.51 (active); in assay [2], 1.07. Moreover, the z-score in assay [3] is -2.07; in assay [4], 4.52 (inactive); in assay [5] it was 0.208 (inactive); in assay [6] it was 0.259 (inactive).
